Measurements as given in PubChem BioAssay AID485317 (Broad Institute, 2010).
Screen size: about 290,000 compounds; about 11,000 (3.8%) were called active.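 How the source made its calls: active means mean replicate inhibition above about 79%, with every replicate also reaching it (limit read from the data); inconclusive means only one of the two criteria met; inactive means mean below limit and not every replicate reaching it.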 Only a selection was taken, and actives are over-represented in it overall.

Each compound was assayed against FAD-linked sulfhydryl oxidase ALR (Homo sapiens) (UniProt P55789) (assay: inhibitors of human ALR sulfhydryl oxidase, primary screen, biochemical, H2O2 detection, HRP-luminol luminescence, single point (AID 485317)). Conditions: purified ALR, DTT oxidation, stronger effect = higher value, concentration not given here.
FAD-linked sulfhydryl oxidase ALR (Homo sapiens), sequence (P55789 whole entry, looked up): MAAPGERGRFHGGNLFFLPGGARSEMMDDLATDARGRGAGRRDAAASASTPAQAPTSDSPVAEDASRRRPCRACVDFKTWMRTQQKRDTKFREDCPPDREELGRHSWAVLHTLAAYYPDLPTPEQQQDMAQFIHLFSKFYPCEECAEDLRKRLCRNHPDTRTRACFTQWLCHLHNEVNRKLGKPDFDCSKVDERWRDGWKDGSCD
`O=C(NCCCN1CCOCC1)c1ccccc1NS(=O)(=O)c1ccc(F)cc1` was tested, and the inhibition was -11.8% (inactive).
For `CCC(=O)N1c2ccc(S(=O)(=O)CCC(=O)N3CCN(c4ccccc4)CC3)cc2CC1C` (stereo unspecified), the inhibition was 98.5% (active).
In the case of `Cc1cc2c(cc1C)NC(c1ccccn1)C1=C(CC(C)(C)CC1=O)N2` (stereo unspecified), the inhibition is reported as 99.2% (active).
`CN(C)S(=O)(=O)c1ccc(C(=O)NCC2(N3CCOCC3)CCCCC2)cc1` was tested, and the inhibition was -19.4% (inactive).
`C=CC[C@H](CC(=O)OC(C)(C)C)C(=O)OC[C@H]1CCCN1C(=O)[C@H](CC=C)CC(=O)N(CCO)Cc1ccccc1` was tested, and the inhibition was -5.27% (inactive).
In the case of `O=C(COC(=O)c1ccc2ncsc2c1)Nc1ccc(Cl)cc1`, the inhibition is reported as 16% (inactive).
In the case of `Cc1ccc(SCC(=O)Nc2nncs2)cc1`, the inhibition is reported as -6.08% (inactive).
With `CCN(CC)C(CNC(=O)CSc1nnnn1-c1cccc(F)c1)c1ccco1` (stereo unspecified) the inhibition was -5.32% (inactive).
In the case of `Cc1ccc(Cc2nnc(SCC(=O)Nc3ccccc3C)[nH]c2=O)cc1`, the inhibition is reported as -2.8% (inactive).
For `O=C(c1cc(-c2ccc(Cl)s2)nc2ccccc12)N1CCOCC1`, the inhibition was -1.66% (inactive).
In the case of `Cc1cc(Nc2ccccc2)n(CCC#N)n1`, the inhibition is reported as 98.6% (active).
For `COc1ccc(Cl)cc1NC(=O)CN(C)C(=O)c1cc(-c2cccs2)nn1-c1ccccc1`, the inhibition was 21.6% (inactive).
`CN(Cc1cccs1)C(=O)CN1C(=O)c2ccccc2S1(=O)=O` was tested, and the inhibition was 1.6% (inactive).
`COc1cc(/C=C(\C#N)c2nc3ccccc3[nH]2)ccc1O` was tested, and the inhibition was 99% (active).
For `Brc1ccc(CSc2ccc(-c3ccco3)nn2)cc1`, the inhibition was 98.2% (active).
For `COC(=O)c1ccc(COC(=O)CNC(=O)c2cccc(OC)c2)o1`, the inhibition was 0.754% (inactive).
In the case of `COc1ccccc1C(=O)Nc1ccc(OCC(=O)N2CCCCC2)cc1`, the inhibition is reported as 2.28% (inactive).
In the case of `CC(C)(C)NS(=O)(=O)NC(=O)C1=C(N2CCCC2)COC1=O`, the inhibition is reported as 2.74% (inactive).
With `C=CCn1c(-c2sc(-c3ccccc3)nc2C)n[nH]c1=S` the inhibition was 8.68% (inactive).
`CC1=NNC(=O)C1Cc1c(Cl)cccc1Cl` (stereo unspecified) was tested, and the inhibition was 13.8% (inactive).
`COc1ccc(NC(=O)CSc2nnc(Cc3ccccc3)c(=O)n2N)cc1` was tested, and the inhibition was 98.6% (active).
`C[C@@H]1CN([C@H](C)CO)C(=O)c2cc(NC(=O)NC3CCCCC3)ccc2O[C@H]1CN(C)S(C)(=O)=O` was tested, and the inhibition was 0.076% (inactive).
With `CN(C)C(=O)CSc1n[nH]c(-c2ccco2)n1` the inhibition was -5.75% (inactive).
With `Cc1ccc(S(=O)(=O)N2CCN(C(=O)c3ccccc3-c3nc4ccccc4s3)CC2)c(C)c1` the inhibition was -15.3% (inactive).
`CCN(CC)C(=O)C(=O)Nc1cccc(Br)c1` was tested, and the inhibition was 3.75% (inactive).
For `COC(C/C=C/C(=O)[C@@H](C)OCc1ccccc1)OC`, the inhibition was 55.7% (inactive).
In the case of `CC(=O)Nc1ccc(NC(=O)CSCc2cnn(-c3ccccc3)c2-n2cccc2)cc1`, the inhibition is reported as 98.3% (active).
`CCOC(=O)c1sc(NC(=O)CSc2n[nH]c(CC)n2)nc1C` was tested, and the inhibition was -1.87% (inactive).
`COc1ccc(NC(=O)CSc2nnc(C3CC3)n2C)cc1S(=O)(=O)N1CCCCC1` was tested, and the inhibition was -0.755% (inactive).
With `CC(=O)N1CCCc2cc(S(=O)(=O)CCC(=O)N3CCN(c4ccccc4)CC3)ccc21` the inhibition was 61.3% (inactive).
`CC(=O)Nc1ccc(NC(=O)CSc2nnnn2C2CCCCC2)cc1` was tested, and the inhibition was -20.6% (inactive).
`CC(=O)Nc1ccc(NC(=O)C(NS(=O)(=O)c2ccc3c(c2)OCCO3)C(C)C)cc1` (stereo unspecified) was tested, and the inhibition was 1.95% (inactive).
For `O=C(O)c1ccccc1C(=O)NC1=NN(c2ccccc2)CC1`, the inhibition was 98.4% (active).
With `CCOc1ccc(NC(=O)c2ccc(NC(=O)CN3C(=O)C(=O)N(CC(C)C)C3=O)cc2)cc1` the inhibition was -8.04% (inactive).
In the case of `O=C1NC(c2cccc(Cl)c2)Nc2ccccc21` (stereo unspecified), the inhibition is reported as 0.575% (inactive).
In the case of `CCOc1ncccc1C(=O)OCc1cn2cc(Cl)ccc2n1`, the inhibition is reported as -2.41% (inactive).
For `S=c1[nH]nc(CSCc2ccc(Cl)cc2Cl)n1-c1ccccc1`, the inhibition was 1.91% (inactive).
With `CCOC(=O)C1CCN(C(=O)CN2C(=O)NC(C)(c3ccc4cc(OC)ccc4c3)C2=O)CC1` (stereo unspecified) the inhibition was -7.42% (inactive).
For `COC(=O)c1c(NC(=O)CCCC(=O)O)sc2c1CCCCC2`, the inhibition was -5.42% (inactive).
With `COc1ccc2cc(C(=O)NCC3CCCO3)[nH]c2c1` (stereo unspecified) the inhibition was -17.8% (inactive).
For `Cc1noc(C)c1C(=O)OC(C)C(=O)Nc1ccc2c(c1)OCO2` (stereo unspecified), the inhibition was -0.736% (inactive).
For `CCC(CO)Oc1cc(NC(=O)c2ccc(Cl)cc2)c2ncn(C(C)C)c2c1` (stereo unspecified), the inhibition was -2.2% (inactive).
With `O=C(COC(=O)c1ccc(F)cc1)Nc1ccc2c(c1)OCO2` the inhibition was -9.08% (inactive).
In the case of `O=C(C1CCC(=O)N(C2CC2)C1)N1CCN(c2ccc(Cl)cc2)CC1` (stereo unspecified), the inhibition is reported as 96.7% (active).
`C=CCn1c(SCC(=O)CC(=O)OCC)nc2cc(C(=O)N3CCC(C(N)=O)CC3)ccc2c1=O` was tested, and the inhibition was 26.8% (inactive).
With `CN(CC(=O)Nc1cccc(F)c1)C(=O)C1CC(=O)N(CCc2ccccc2)C1` (stereo unspecified) the inhibition was -3.35% (inactive).
With `O=C(NNc1cc(Cl)cc(Cl)c1)c1c(F)cccc1Cl` the inhibition was 3.41% (inactive).
In the case of `O=C1C=C(c2ccnc3cc(Cl)ccc23)C[C@@H](c2ccc3c(c2)OCO3)C1`, the inhibition is reported as -0.313% (inactive).
With `Cc1ccccc1C(=O)NCC(c1ccco1)N1CCc2ccccc21` (stereo unspecified) the inhibition was 27% (inactive).
`COc1ccc(-c2nc3cnccn3c2NC(C)(C)CC(C)(C)C)cc1O` was tested, and the inhibition was 99.6% (active).
`COc1ccc(C(=O)Oc2cc(/C=N/NS(=O)(=O)c3ccc(C)cc3)ccc2OC)cc1` was tested, and the inhibition was -2.65% (inactive).
For `COc1ccc(C(=O)Nc2ccccc2C(=O)NCc2ccco2)cc1`, the inhibition was -4.1% (inactive).
For `CC(OC(=O)c1c(F)cccc1F)C(=O)NCCC1=CCCCC1` (stereo unspecified), the inhibition was -6.45% (inactive).
For `Cc1cs/c(=N\N=C\c2ccc(O)cc2)n1Cc1ccco1`, the inhibition was 98.6% (active).
For `CC1O[C@H](OC2C(COC3OC(CO)C(O)[C@H](O)C3O)OC(OC3CC[C@]4(C)C(CC[C@@]5(C)[C@@H]4C=C[C@]46OC[C@@]7(CCC(C)(C)C[C@H]74)C(O)C[C@@]56C)C3(C)C)C(O)C2O)C(O)C(O)C1O` (stereo partly specified), the inhibition was -3.57% (inactive).
`Fc1cccc(Cl)c1CSc1ccc(-c2ccco2)nn1` was tested, and the inhibition was 98.3% (active).
With `O=C(CSCc1ccccc1)Nc1ccccc1` the inhibition was -3.32% (inactive).
For `COc1ccc(-c2c3c(=O)n(C)c(=O)n(C)c3cn2-c2cccc(OC)c2)cc1`, the inhibition was -5.98% (inactive).
For `CCCCn1c(N)c(N(CC(C)C)C(=O)c2cnc(C)cn2)c(=O)[nH]c1=O`, the inhibition was -2.15% (inactive).
In the case of `COc1cccc(C2=CC(=O)C[C@H](c3ccc(OC)c(OC)c3)C2)c1`, the inhibition is reported as -2.35% (inactive).
In the case of `CCn1c(CNC(=O)c2ccc(OC)c(OC)c2)nnc1SCC(=O)Nc1ccccc1`, the inhibition is reported as -2.46% (inactive).
